Assay in all cases: thermal shift delta Tm vs DMSO control; higher = stronger stabilization (binding)
Conditions in all cases: 12.5 µM; protein concentration 2 µM

The subject of one experiment is LOC_OS01G57100-cb003. In outline:
(§1)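 Thermal shift values come from differential scanning fluorimetry on purified rice kinase domains made in E. coli, with melting temperatures obtained from Boltzmann fits. Samples of 19.5 μl held 2 μM kinase, 100 mM potassium phosphate pH 7.5, 150 mM NaCl, 10% glycerol, 5 × SYPRO Orange and compound in DMSO, and were heated from 25°C to 95°C at 0.05°C/s. Each shift is a triplicate mean relative to the DMSO-only protein sample.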

Another experiment concerns LOC_OS01G60330-cb001. The gist of the method: as §1
The next experiment relates to LOC_OS01G60700-cb002. In outline:
as §1

A further experiment has as its system LOC_OS01G63280-cb003. In outline:
as §1

The subject of another experiment is LOC_OS01G67340-cb003. The gist of the method: as §1
The test system of a further experiment is LOC_OS01G70970-cb002. In outline:
as §1

The subject of another experiment is LOC_OS02G07810-cb001. In outline: as §1
The subject of the next experiment is LOC_OS02G08530-cb003. In outline:
as §1

Another experiment deals with LOC_OS02G14120-cb001. The gist of the method:
as §1

A further experiment has as its system LOC_OS02G17970-cb001. The gist of the method:
as §1

The subject of the next experiment is LOC_OS02G45750-cb003. The gist of the method:
as §1

The test system of the next experiment is LOC_OS02G54510-cb004. The gist of the method: as §1
In a further experiment the test system is LOC_OS03G04050-cb001. In outline:
as §1

In a further experiment the test system is LOC_OS03G12390-cb001. The gist of the method:
as §1

A further experiment deals with LOC_OS03G27990-cb004. In outline:
as §1

The test system of the next experiment is LOC_OS03G50450-cb001. In outline: as §1
For another experiment, the system named is LOC_OS03G50810-cb003. The gist of the method:
as §1

The subject of a further experiment is LOC_OS04G35114-cb001. The gist of the method:
as §1

A further experiment concerns T1, LOC_OS04G38480-cb003.
T1 sequence (whole entry): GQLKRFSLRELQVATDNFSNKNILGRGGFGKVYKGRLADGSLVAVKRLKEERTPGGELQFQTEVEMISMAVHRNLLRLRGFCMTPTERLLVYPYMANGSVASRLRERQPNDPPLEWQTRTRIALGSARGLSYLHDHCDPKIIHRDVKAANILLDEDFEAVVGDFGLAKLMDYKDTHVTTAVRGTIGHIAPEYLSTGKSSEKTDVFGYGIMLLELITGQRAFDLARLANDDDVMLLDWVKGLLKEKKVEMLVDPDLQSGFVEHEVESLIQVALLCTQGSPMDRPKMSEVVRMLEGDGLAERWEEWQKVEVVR
In outline: as §1

The next experiment has as its system T2, LOC_OS04G41100-cb001.
T2 sequence (whole entry): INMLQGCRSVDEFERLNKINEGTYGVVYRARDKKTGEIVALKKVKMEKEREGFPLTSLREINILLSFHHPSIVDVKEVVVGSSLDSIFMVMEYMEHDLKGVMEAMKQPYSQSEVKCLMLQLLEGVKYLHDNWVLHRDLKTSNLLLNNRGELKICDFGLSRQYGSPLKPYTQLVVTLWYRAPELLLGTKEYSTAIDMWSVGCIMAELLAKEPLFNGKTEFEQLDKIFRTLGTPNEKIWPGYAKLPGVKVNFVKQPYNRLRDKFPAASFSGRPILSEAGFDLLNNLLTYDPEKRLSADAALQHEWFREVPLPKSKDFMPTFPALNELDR
The gist of the method: as §1
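Note: purified Escherichia coli-expressed rice kinase domain construct.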

Regarding `CC(C)(C)c1ccc(S(=O)(=O)/C=C/C#N)cc1`, the “thermal shift delta Tm” value with LOC_OS01G57100-cb003 is 3.12 °C; in the experiment on LOC_OS01G60330-cb001, -0.21 °C; in the experiment on LOC_OS01G60700-cb002, 1.42 °C; in the experiment on LOC_OS01G63280-cb003, -3.74 °C; in the experiment with LOC_OS01G67340-cb003, 0.12 °C; in the experiment with LOC_OS01G70970-cb002 it was -4.09 °C. Also, the “thermal shift delta Tm” value was 0.63 °C in the experiment with LOC_OS02G07810-cb001; 1.02 °C with LOC_OS02G08530-cb003; -0.46 °C with LOC_OS02G14120-cb001; 5.71 °C in the experiment with LOC_OS02G17970-cb001; -0.34 °C in the experiment with LOC_OS02G45750-cb003; 1.26 °C in the experiment with LOC_OS02G54510-cb004. The “thermal shift delta Tm” value in the experiment with LOC_OS03G04050-cb001 is 0.18 °C; in the experiment with LOC_OS03G12390-cb001, -0.99 °C; in the experiment on LOC_OS03G27990-cb004 it was -0.83 °C; in the experiment on LOC_OS03G50450-cb001, 0.05 °C; in the experiment on LOC_OS03G50810-cb003, -1.59 °C; with LOC_OS04G35114-cb001 it was -1.78 °C. For the same compound, the “thermal shift delta Tm” value is 1.74 °C in the experiment on LOC_OS04G38480-cb003 and -0.39 °C in the experiment with LOC_OS04G41100-cb001.
`CC(C)(C)c1cnc(CSc2cnc(NC(=O)C3CCNCC3)s2)o1`: the “thermal shift delta Tm” value in the experiment with LOC_OS01G57100-cb003 is 0.61 °C; in the experiment on LOC_OS01G60330-cb001 it was 1.41 °C; in the experiment with LOC_OS01G60700-cb002 it was 1.28 °C; in the experiment on LOC_OS01G63280-cb003, 0.71 °C; in the experiment with LOC_OS01G67340-cb003, -0.45 °C; in the experiment on LOC_OS01G70970-cb002, 0.26 °C. The “thermal shift delta Tm” value was 0.43 °C with LOC_OS02G07810-cb001; 0.72 °C in the experiment on LOC_OS02G08530-cb003; 0.42 °C in the experiment with LOC_OS02G14120-cb001; -0.01 °C in the experiment with LOC_OS02G17970-cb001; 0.84 °C with LOC_OS02G45750-cb003; 0.08 °C in the experiment with LOC_OS02G54510-cb004. For the same compound, the “thermal shift delta Tm” value with LOC_OS03G04050-cb001 stood at 0.58 °C; in the experiment with LOC_OS03G12390-cb001, 0.18 °C; in the experiment on LOC_OS03G27990-cb004, 0.11 °C; in the experiment with LOC_OS03G50450-cb001, 0.05 °C; with LOC_OS03G50810-cb003 it was 0.57 °C; in the experiment on LOC_OS04G35114-cb001, 0.29 °C. In addition, the “thermal shift delta Tm” value came to 0.55 °C with LOC_OS04G38480-cb003 and 10.7 °C with LOC_OS04G41100-cb001.
`CO[C@H]1CC[C@H](N2C(=O)CNc3ncc(-c4ccc(C(C)(C)O)nc4)nc32)CC1`: the “thermal shift delta Tm” value in the experiment on LOC_OS01G57100-cb003 is -0.57 °C; in the experiment with LOC_OS01G60330-cb001 it was 0.72 °C; in the experiment with LOC_OS01G60700-cb002, 0.21 °C; in the experiment with LOC_OS01G63280-cb003 it was -0.43 °C; in the experiment with LOC_OS01G67340-cb003, 0.09 °C; with LOC_OS01G70970-cb002 it was -0.05 °C. In addition, the “thermal shift delta Tm” value with LOC_OS02G07810-cb001 is -0.1 °C; in the experiment on LOC_OS02G08530-cb003, 0.65 °C; in the experiment with LOC_OS02G14120-cb001, -1.04 °C; with LOC_OS02G17970-cb001 it was -0.48 °C; with LOC_OS02G45750-cb003 it was 0.31 °C; in the experiment with LOC_OS02G54510-cb004 it was -0.17 °C. Moreover, the “thermal shift delta Tm” value in the experiment with LOC_OS03G04050-cb001 was 0.09 °C; in the experiment on LOC_OS03G12390-cb001, -0.22 °C; in the experiment on LOC_OS03G27990-cb004 it was -0.29 °C; in the experiment on LOC_OS03G50450-cb001, 0.22 °C; in the experiment with LOC_OS03G50810-cb003, 0.18 °C; in the experiment with LOC_OS04G35114-cb001, -0.71 °C. Moreover, the “thermal shift delta Tm” value in the experiment with LOC_OS04G38480-cb003 came to 1.62 °C; with LOC_OS04G41100-cb001, 0.08 °C.
`CC(C)c1cnn2c(NCc3ccccc3-n3cccn3)nc(OC3CCCNC3)nc12` (stereo not given): the “thermal shift delta Tm” value in the experiment with LOC_OS01G57100-cb003 was 0.42 °C; in the experiment with LOC_OS01G60330-cb001, 1.35 °C; in the experiment with LOC_OS01G60700-cb002, 1.26 °C; with LOC_OS01G63280-cb003 it was 0.47 °C; with LOC_OS01G67340-cb003, 0.65 °C; with LOC_OS01G70970-cb002, 0.27 °C. Also, the “thermal shift delta Tm” value with LOC_OS02G07810-cb001 is 0.85 °C; in the experiment on LOC_OS02G08530-cb003, 0.74 °C; with LOC_OS02G14120-cb001 it was -0.11 °C; in the experiment with LOC_OS02G17970-cb001 it was 2.44 °C; in the experiment with LOC_OS02G45750-cb003, 0.32 °C; with LOC_OS02G54510-cb004, -0.14 °C. The “thermal shift delta Tm” value with LOC_OS03G04050-cb001 was 0.32 °C; in the experiment with LOC_OS03G12390-cb001, 0.22 °C; in the experiment with LOC_OS03G27990-cb004, 0.11 °C; in the experiment on LOC_OS03G50450-cb001 it was 0.09 °C; with LOC_OS03G50810-cb003, 0.5 °C; in the experiment with LOC_OS04G35114-cb001, 0.48 °C. In addition, the “thermal shift delta Tm” value in the experiment on LOC_OS04G38480-cb003 turned out to be 1.13 °C; in the experiment with LOC_OS04G41100-cb001 it was 0.57 °C.

For the origin of these results see the supplement of paper PMC9694430.
